# According to ChEMBL document CHEMBL1961873, “Compounds: GSK PKIS; Assays: Nanosyn kinase panel” (2012):
# Tests used:
# [1] = biological target: T1, Tyrosine-protein kinase ITK/TSK (Homo sapiens) (UniProt Q08881); settings: at 1 µM;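 also: values are mean percent inhibition of ITK from the GSK PKIS screen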
# T1 sequence (whole entry): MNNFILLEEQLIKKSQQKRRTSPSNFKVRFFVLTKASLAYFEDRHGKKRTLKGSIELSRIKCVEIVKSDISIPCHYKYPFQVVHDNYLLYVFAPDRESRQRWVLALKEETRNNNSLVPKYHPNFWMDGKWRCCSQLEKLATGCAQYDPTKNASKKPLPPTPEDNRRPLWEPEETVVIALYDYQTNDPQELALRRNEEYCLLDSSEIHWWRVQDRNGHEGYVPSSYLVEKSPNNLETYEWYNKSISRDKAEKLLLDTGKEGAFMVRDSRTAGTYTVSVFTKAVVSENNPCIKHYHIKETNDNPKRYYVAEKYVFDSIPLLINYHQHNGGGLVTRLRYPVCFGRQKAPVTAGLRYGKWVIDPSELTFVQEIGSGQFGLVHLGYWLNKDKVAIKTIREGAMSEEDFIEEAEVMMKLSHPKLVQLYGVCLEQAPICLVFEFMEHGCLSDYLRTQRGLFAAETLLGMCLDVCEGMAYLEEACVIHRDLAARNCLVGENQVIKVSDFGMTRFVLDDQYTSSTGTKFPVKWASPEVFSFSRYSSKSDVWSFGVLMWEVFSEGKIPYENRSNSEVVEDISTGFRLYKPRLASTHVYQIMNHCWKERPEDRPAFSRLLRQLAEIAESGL
# [2] = biological target: Tyrosine-protein kinase JAK1 (Homo sapiens) (UniProt P23458); settings: at 0.1 µM
# [3] = biological target: Tyrosine-protein kinase JAK1 (Homo sapiens) (UniProt P23458); settings: at 1 µM
# [4] = biological target: Tyrosine-protein kinase JAK2 (Homo sapiens) (UniProt O60674); settings: at 0.1 µM
# [5] = biological target: Tyrosine-protein kinase JAK2 (Homo sapiens) (UniProt O60674); settings: at 1 µM
# [6] = biological target: T2, Tyrosine-protein kinase JAK3 (Homo sapiens) (UniProt P52333); settings: at 0.1 µM
# T2 sequence (whole entry): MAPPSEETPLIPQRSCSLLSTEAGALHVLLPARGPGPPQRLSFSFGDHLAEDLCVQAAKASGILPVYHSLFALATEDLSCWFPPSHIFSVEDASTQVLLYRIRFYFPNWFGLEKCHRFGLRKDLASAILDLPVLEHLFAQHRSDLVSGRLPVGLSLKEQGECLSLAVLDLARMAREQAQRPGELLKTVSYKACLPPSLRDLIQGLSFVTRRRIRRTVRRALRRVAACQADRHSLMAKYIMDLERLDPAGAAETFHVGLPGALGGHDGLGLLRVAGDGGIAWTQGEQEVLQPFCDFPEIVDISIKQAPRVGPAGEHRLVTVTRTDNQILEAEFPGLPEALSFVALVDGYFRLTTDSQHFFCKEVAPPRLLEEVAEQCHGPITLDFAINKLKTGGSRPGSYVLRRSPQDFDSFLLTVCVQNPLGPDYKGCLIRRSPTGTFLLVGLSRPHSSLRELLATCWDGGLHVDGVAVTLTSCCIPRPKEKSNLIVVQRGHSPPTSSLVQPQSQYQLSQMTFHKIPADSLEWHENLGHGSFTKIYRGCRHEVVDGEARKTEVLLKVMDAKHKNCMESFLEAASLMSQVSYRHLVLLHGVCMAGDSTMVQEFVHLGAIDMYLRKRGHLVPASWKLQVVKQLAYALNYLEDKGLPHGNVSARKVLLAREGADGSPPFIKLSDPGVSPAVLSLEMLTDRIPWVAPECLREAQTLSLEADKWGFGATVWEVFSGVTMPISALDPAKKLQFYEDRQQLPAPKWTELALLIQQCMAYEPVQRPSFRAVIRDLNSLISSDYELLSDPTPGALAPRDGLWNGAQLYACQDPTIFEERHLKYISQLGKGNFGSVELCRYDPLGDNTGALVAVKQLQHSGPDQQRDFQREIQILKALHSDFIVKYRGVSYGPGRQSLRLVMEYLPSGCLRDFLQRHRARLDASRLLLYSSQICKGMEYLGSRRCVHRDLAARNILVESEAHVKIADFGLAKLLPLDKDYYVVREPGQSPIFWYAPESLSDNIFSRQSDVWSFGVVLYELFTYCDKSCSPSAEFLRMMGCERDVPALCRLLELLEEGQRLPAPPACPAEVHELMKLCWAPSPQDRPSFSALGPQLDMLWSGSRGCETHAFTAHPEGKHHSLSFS
# [7] = biological target: T2, Tyrosine-protein kinase JAK3 (Homo sapiens); settings: at 1 µM
# [8] = biological target: Vascular endothelial growth factor receptor 2 (Homo sapiens) (UniProt P35968); settings: at 0.1 µM
# [9] = biological target: Vascular endothelial growth factor receptor 2 (Homo sapiens) (UniProt P35968); settings: at 1 µM
# [10] = biological target: Mast/stem cell growth factor receptor Kit (Homo sapiens) (UniProt P10721); settings: at 0.1 µM
# [11] = biological target: Mast/stem cell growth factor receptor Kit (Homo sapiens) (UniProt P10721); settings: at 1 µM
# [12] = test system: Mast/stem cell growth factor receptor Kit (Homo sapiens), P10721 [D816V]; settings: at 0.1 µM
# [13] = test system: Mast/stem cell growth factor receptor Kit (Homo sapiens), P10721 [D816V]; settings: at 1 µM
# [14] = test system: Mast/stem cell growth factor receptor Kit (Homo sapiens), P10721 [T670I]; settings: at 0.1 µM
# [15] = test system: Mast/stem cell growth factor receptor Kit (Homo sapiens), P10721 [T670I]; settings: at 1 µM
# [16] = test system: Mast/stem cell growth factor receptor Kit (Homo sapiens), P10721 [V560G]; settings: at 0.1 µM
# [17] = test system: Mast/stem cell growth factor receptor Kit (Homo sapiens), P10721 [V560G]; settings: at 1 µM
# [18] = biological target: Tyrosine-protein kinase Lck (Homo sapiens) (UniProt P06239); settings: at 0.1 µM
# [19] = biological target: Tyrosine-protein kinase Lck (Homo sapiens) (UniProt P06239); settings: at 1 µM
# [20] = biological target: Leukocyte tyrosine kinase receptor (Homo sapiens) (UniProt P29376); settings: at 0.1 µM
# Sequence of Leukocyte tyrosine kinase receptor (Homo sapiens) (P29376 whole entry): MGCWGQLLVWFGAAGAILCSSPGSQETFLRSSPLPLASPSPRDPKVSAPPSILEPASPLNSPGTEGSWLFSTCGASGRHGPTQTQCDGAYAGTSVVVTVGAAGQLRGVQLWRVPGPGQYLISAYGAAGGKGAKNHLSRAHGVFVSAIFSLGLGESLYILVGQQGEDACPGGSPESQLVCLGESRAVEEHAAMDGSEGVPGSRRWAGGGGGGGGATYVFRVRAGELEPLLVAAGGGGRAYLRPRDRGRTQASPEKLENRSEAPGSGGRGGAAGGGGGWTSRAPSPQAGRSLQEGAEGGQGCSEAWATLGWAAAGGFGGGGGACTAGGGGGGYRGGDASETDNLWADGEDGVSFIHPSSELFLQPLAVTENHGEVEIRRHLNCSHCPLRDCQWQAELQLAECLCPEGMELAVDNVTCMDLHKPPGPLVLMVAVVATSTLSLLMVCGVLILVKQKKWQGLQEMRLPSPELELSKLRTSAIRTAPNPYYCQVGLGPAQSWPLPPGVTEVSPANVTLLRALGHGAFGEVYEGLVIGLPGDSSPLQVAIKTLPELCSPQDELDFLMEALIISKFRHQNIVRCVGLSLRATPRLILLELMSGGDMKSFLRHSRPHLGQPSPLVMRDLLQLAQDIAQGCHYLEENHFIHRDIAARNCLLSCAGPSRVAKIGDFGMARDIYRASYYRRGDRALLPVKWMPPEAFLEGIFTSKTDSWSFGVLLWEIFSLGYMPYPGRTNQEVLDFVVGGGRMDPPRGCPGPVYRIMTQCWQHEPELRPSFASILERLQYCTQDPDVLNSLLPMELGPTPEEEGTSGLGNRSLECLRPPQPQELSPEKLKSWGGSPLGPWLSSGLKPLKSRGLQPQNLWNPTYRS
# Sequence of Vascular endothelial growth factor receptor 2 (Homo sapiens) (P35968 whole entry): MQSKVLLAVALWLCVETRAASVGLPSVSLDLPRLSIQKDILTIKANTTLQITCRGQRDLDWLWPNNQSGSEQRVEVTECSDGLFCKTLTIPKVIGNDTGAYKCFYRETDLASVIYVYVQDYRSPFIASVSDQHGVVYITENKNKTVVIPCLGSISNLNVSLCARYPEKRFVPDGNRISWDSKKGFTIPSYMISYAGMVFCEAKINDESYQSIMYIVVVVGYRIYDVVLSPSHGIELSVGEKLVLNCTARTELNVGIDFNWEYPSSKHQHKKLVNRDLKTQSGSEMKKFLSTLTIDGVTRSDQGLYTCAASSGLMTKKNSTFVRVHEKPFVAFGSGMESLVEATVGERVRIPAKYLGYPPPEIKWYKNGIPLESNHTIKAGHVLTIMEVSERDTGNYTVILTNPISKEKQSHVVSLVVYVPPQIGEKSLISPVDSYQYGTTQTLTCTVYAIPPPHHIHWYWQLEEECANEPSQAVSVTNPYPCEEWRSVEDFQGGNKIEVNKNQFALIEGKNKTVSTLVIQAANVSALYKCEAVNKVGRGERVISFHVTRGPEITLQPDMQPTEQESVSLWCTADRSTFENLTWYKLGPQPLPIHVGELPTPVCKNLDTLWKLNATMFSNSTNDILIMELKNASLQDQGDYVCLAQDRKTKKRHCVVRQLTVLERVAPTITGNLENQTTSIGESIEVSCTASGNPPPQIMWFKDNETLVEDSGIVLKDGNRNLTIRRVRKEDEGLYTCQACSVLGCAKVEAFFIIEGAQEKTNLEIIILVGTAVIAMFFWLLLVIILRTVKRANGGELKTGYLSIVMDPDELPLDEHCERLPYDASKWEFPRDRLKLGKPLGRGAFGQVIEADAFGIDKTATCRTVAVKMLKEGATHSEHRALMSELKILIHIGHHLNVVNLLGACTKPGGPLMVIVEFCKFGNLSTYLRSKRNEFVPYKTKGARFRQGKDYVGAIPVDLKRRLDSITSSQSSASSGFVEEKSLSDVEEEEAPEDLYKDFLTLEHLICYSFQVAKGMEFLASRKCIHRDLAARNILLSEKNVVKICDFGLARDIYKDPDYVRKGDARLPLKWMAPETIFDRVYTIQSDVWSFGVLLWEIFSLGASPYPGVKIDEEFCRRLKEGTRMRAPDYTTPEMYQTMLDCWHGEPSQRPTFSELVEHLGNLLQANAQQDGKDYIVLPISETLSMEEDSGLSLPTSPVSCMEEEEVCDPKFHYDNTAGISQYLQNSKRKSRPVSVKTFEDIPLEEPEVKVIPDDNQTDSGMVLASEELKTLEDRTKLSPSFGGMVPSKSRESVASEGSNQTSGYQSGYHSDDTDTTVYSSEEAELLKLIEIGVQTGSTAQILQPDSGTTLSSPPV
# Sequence of Tyrosine-protein kinase Lck (Homo sapiens) (P06239 2-509 limits assumed): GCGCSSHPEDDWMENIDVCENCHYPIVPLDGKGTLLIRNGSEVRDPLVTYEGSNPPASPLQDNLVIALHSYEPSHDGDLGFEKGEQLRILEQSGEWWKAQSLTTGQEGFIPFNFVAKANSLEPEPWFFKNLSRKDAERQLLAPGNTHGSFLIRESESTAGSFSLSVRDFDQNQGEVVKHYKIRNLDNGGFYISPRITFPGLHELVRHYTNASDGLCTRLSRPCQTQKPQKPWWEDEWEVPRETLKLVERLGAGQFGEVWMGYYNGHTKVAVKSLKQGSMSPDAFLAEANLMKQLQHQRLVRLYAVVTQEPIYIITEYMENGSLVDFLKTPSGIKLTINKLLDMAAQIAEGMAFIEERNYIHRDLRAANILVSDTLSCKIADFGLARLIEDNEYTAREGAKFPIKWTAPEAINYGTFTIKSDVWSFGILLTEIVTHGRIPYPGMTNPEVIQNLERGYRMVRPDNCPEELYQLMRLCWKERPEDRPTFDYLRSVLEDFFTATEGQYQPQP
# Sequence of Tyrosine-protein kinase JAK1 (Homo sapiens) (P23458 whole entry): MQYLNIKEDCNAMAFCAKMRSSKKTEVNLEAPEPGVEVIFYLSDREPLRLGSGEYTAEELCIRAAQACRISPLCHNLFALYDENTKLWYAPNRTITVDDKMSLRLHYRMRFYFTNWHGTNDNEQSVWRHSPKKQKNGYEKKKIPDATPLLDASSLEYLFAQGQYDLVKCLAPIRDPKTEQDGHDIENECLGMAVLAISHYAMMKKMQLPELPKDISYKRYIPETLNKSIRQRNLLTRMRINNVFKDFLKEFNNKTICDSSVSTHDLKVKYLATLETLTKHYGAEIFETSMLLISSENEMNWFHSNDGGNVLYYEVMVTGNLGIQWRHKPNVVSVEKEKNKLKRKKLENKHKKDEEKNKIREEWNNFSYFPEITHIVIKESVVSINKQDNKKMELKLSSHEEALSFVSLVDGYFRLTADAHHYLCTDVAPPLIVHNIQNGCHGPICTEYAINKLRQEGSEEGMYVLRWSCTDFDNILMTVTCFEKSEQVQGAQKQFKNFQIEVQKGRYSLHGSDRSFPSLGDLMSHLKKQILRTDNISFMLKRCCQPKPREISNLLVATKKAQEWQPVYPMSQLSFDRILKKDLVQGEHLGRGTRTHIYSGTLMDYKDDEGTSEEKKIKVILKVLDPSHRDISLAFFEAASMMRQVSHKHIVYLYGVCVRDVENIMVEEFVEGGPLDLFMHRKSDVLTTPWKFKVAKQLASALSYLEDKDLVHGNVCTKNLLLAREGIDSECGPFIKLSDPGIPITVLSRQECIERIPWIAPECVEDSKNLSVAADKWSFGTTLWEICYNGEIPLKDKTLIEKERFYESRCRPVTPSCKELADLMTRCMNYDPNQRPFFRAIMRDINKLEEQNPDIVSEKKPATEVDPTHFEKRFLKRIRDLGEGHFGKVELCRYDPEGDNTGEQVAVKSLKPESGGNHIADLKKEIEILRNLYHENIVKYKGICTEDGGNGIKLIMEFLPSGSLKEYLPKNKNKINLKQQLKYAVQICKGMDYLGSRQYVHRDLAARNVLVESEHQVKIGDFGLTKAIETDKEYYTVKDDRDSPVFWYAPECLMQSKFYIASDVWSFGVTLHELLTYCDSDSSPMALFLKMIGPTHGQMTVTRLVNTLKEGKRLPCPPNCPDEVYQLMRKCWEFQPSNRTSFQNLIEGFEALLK
# Sequence of Mast/stem cell growth factor receptor Kit (Homo sapiens), P10721 [D816V] (P10721 whole entry D816V): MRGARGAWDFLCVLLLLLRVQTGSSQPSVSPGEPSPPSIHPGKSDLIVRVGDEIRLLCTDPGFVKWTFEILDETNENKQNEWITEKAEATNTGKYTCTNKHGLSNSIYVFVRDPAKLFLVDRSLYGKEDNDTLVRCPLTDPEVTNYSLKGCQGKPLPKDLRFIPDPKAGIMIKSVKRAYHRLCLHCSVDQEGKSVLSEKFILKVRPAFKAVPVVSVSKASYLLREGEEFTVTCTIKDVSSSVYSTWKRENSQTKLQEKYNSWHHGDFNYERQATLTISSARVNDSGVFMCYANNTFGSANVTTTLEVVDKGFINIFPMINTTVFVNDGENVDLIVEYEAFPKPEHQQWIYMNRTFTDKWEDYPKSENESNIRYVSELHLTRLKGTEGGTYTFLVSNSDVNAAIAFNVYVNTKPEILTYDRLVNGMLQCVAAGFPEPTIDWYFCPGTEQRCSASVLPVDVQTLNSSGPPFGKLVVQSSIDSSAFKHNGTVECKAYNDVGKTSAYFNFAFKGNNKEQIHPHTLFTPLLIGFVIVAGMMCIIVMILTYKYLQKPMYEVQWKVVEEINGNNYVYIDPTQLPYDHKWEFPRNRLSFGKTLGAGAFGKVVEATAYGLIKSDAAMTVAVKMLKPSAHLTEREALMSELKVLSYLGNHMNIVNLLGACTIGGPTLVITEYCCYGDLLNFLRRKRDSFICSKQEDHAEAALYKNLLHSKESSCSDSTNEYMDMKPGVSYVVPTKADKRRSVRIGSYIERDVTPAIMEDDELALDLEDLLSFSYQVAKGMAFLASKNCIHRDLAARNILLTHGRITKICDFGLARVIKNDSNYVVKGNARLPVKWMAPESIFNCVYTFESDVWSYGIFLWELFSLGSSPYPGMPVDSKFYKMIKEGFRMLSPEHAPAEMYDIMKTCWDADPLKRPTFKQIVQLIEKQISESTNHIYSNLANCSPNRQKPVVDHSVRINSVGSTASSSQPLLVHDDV
Compound,inhibition [1] [%],inhibition [2] [%],inhibition [3] [%],inhibition [4] [%],inhibition [5] [%],inhibition [6] [%],inhibition [7] [%],inhibition [8] [%],inhibition [9] [%],inhibition [10] [%],inhibition [11] [%],inhibition [12] [%],inhibition [13] [%],inhibition [14] [%],inhibition [15] [%],inhibition [16] [%],inhibition [17] [%],inhibition [18] [%],inhibition [19] [%],inhibition [20] [%]
COc1cc2c(cc1Nc1nc(N3CCc4ccccc43)c3cc[nH]c3n1)N(C(=O)CN(C)C)CC2,1.52,-0.01,-3.36,1.69,0.18,0.19,0.18,1.11,0.21,3.11,5.18,3.89,5.06,1.21,4.61,0.64,1.28,1.15,6,75.9
O=C1NC(=O)C(c2ccccc2Cl)=C1Nc1cccc(O)c1,2.08,3.43,0.51,2.97,4.56,0.39,21.8,4.45,6.91,0.48,0.62,2.13,2.69,-1.05,-0.04,0.38,1.68,2.08,5.21,0.86
COc1ccc2cc(-c3c(-c4ccncc4)nc(-c4ccc([S+](C)[O-])cc4)n3C)ccc2c1 (centres undefined),3.22,1.65,-2.81,0.86,2.23,-0.93,0.05,4.56,17.8,1.88,-0.76,1.61,4.68,-0.37,-0.98,2.62,0.15,2.55,6.96,2.55
CCCN1CCC(Oc2cc(Nc3nc(Nc4cccc(F)c4C(N)=O)c4cc[nH]c4n3)c(OC)cc2Cl)CC1,1.18,-1.95,-2.49,0.96,1.42,0.62,1.56,9.18,18.5,-0.76,2.77,-2.42,-0.61,-1.82,3.06,5.14,6.37,-0.28,4.94,16.4
O=C1NC(=O)C(N2CCc3ccccc32)=C1c1ccc(Cl)cc1,2.44,1.13,0.25,1.54,2.81,-1.28,1.36,12.4,14.6,6.61,12,2.68,2.43,3.14,3.85,7,3.94,1.6,4.29,2.8
CCn1c(-c2nonc2N)nc2cncc(C(=O)N3CC[C@H](N)C3)c21,1.18,-1.1,22.4,0.61,1.25,-0.95,-0.29,7.05,15.8,5.39,6.77,5.29,5.73,3.35,3.02,2.5,-1.61,,,4.31
CS(=O)(=O)CCNCc1nc(-c2ccc3ncnc(Nc4ccc(F)c(Cl)c4)c3c2)cs1,0.89,2.86,4.25,0.34,4.99,-0.02,3.43,9.85,18.5,3.87,5.11,3.12,2.42,1.78,2.83,10.4,10.7,3.91,20,2.39
Cn1cc(C=C2C(=O)Nc3cccnc32)c2ccccc21,15.7,1.61,-6.11,0.37,2.77,-0.5,4.53,14.7,54.8,11.3,52.7,2.87,5.81,2.37,19.8,-1.28,3.99,4.03,25.5,2.72
COc1cc2ncn(-c3cc(OCc4ccccc4C(F)(F)F)c(C(N)=O)s3)c2cc1OC,-0.36,1.72,2.62,1.67,1.84,-6.46,-2.61,21.7,68.9,,20.5,5.23,7.66,3.55,9.7,-1.78,2.96,0.99,12.6,2.36
COc1ccc(-c2ccncc2)cc1C(N)=O,2.32,0.28,3.27,2.44,3.4,-2,0.37,2.67,13,3.75,8.81,5.33,6.29,2.7,5.32,-1.34,-1.88,3.42,4.47,5.46
Nc1ncnc2occ(-c3ccc(NC(=O)Nc4cccc(C(F)(F)F)c4)cc3)c12,12.3,0.84,11.8,1.98,9.83,-4.17,-2.01,73.5,77.3,94.9,97.3,3.24,6.5,72.5,83.9,104,97.8,12.1,46.7,7.15
CCc1cccc(NC(=O)Nc2ccc(Oc3ccc4nc(NC(=O)OC)[nH]c4c3)cc2)c1,1.87,1.39,1.27,1.07,4.62,-1.05,1.13,,,87.5,93,0.55,0,58.6,69.8,65.6,74.1,5.87,8.47,1.87
Fc1cccc(COc2ccc(Nc3ncnc4cc(-c5ccc[nH]5)sc34)cc2Cl)c1,-1.9,2.84,13.6,1.26,3.62,-3.97,-1.5,6.01,11.8,2.16,2.05,0.67,1.62,1.82,2.49,0.61,1.53,-1.91,2.29,2.11
COc1ccccc1Nc1ncc(-c2ccccc2)o1,3.07,4.14,5.2,0.56,-0.51,-3.6,-1.96,10.6,19.2,78.2,98.2,4.74,6.9,17.8,77.7,31.5,85.5,4.55,9.64,3.5
COc1cc(C)c(NC(=O)CN(C)C)cc1Nc1nc(Nc2cccc(F)c2C(N)=O)c2cc[nH]c2n1,1.95,2.55,-4.44,0.46,0.22,0.71,-1.63,3.26,4.13,2.98,4.07,2.88,1.48,0.3,0.56,0.02,0.48,1.38,1.74,92.9
NC(=O)c1ccc(-c2nc(-c3ccccn3)c(-c3ccc4c(c3)OCO4)[nH]2)cc1,1.43,3.36,8.87,1.02,1.92,-1.26,0.2,2.91,3.09,1.09,4.68,7.73,5.29,0.05,,1.28,6.23,2.19,4.07,3.03
CCn1c(-c2nonc2N)nc2cnc(Oc3cccc(NC(=O)c4ccc(OCCN5CCOCC5)cc4)c3)cc21,0.94,4.42,12.1,5.74,1.29,0.31,-0.45,5.67,7.83,5.45,3.53,2.71,-0.34,2.87,4.8,-1.11,2.85,0.98,4.63,2.7
